Measurements as given in PubChem BioAssay (EPA / NIEHS).
“And” between values parts separate entries of the source, which are not always exact repeats. Equal values may be shown once. Inconclusive results are not listed. A structure can be active in one record and inactive in another. The source made the active and inactive calls. How the source made its calls, unless noted: active means hit-call score of the fitted dose curve at least 0.9, where 1 is the maximum; inconclusive means response in the unintended direction; inactive means score below 0.9.

Key:
[1] = target: chicken Estrogen Receptor (ERa), ESR1 (gene 396099) (UniProt P06212); assay: ATG_chERa_XSP2: Attagene TRANS-FACTORIAL Multi-Species (XSP2) HepG2 Assay for chicken Estrogen Receptor (ERa) (AID 2283817);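 further: actives raise reporter signal above DMSO so AC50 reflects ER activation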
Summary of the method: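 Reporter mRNA induction read by RT-PCR, fluorescent labelling and capillary electrophoresis after 24 h exposure; positive-direction fit against DMSO baseline. HepG2 cells transfected with multiplexed GAL4-UAS units including chicken ERa chimera; medium contained 3 nM 6-alpha-fluorotestosterone plus 1.5 nM norgestrel.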

[2] = system: zebrafish Estrogen Receptor (ER2a), gene 317734; assay: ATG_zfER2a_XSP2: Attagene TRANS-FACTORIAL Multi-Species (XSP2) HepG2 Assay for zebrafish Estrogen Receptor (ER2a) (AID 2283818);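 further: hits raise reporter mRNA so AC50 reflects activation of zebrafish ER2a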
Summary of the method: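 Multiplexed trans-reporter readout: RT-PCR then capillary electrophoresis of reporter transcripts after 24 h compound treatment. Human HepG2 carries transfected zebrafish ER2a-Gal4 chimera; 3 nM 6-alpha-fluorotestosterone plus 1.5 nM norgestrel present. Induction scored against DMSO.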

[3] = system: frog Estrogen Receptor (ER), gene 398734; assay: ATG_frER1_XSP2: Attagene TRANS-FACTORIAL Multi-Species (XSP2) HepG2 Assay for frog Estrogen Receptor (ER) (AID 2283821);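 further: hits raise reporter mRNA above DMSO baseline so potency means agonist or activator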
Summary of the method: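 HepG2 cells transiently transfected with multiplexed GAL4-UAS reporter units expressing chimeric NR-Gal4 proteins (TRANS format) were dosed for 24 h. Reporter mRNA was quantified by RT-PCR, FAM primer extension, HpaI digestion and capillary electrophoresis; gain of signal relative to DMSO.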

[4] = system: zebrafish Estrogen Receptor (ER2b), gene 317733; assay: ATG_zfER2b_XSP2: Attagene TRANS-FACTORIAL Multi-Species (XSP2) HepG2 Assay for zebrafish Estrogen Receptor (ER2b) (AID 2283823);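 further: fitted upward as reporter gain over DMSO so potency reflects activation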
Summary of the method: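 In this multiplexed trans-activation format, HepG2 cells expressing exogenous NR-Gal4 fusions drive GAL4-UAS reporters. Exposure lasts 24 h, and reporter mRNA induction is read by RT-PCR with capillary electrophoresis detection.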

[5] = system: frog Estrogen Receptor (ER2), gene 100174814; assay: ATG_frER2_XSP2: Attagene TRANS-FACTORIAL Multi-Species (XSP2) HepG2 Assay for frog Estrogen Receptor (ER2) (AID 2283828)
Summary of the method: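 Read-out: reporter transcript levels by RT-PCR with 6-FAM primer extension, HpaI digestion and capillary electrophoresis, scored as induction over DMSO control. Transfected HepG2 carrying Xenopus ER2–GAL4 chimera; compounds incubated 24 h.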

[6] = target: Peroxisome proliferator-activated receptor gamma (Homo sapiens) (UniProt P37231); assay: ATG_hPPARg_XSP2: Attagene TRANS-FACTORIAL Multi-Species (XSP2) HepG2 Assay for human Peroxisome Proliferator-activated Receptor gamma (PPARg) (AID 2283829);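 further: actives raise reporter mRNA above DMSO so AC50 reflects PPARg activation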
Summary of the method: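 Multiplexed transactivation in transfected HepG2 liver cells. Gal4-chimeric receptor activity reported as induced reporter transcript after 24 h.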

[7] = target: mouse Peroxisome Proliferator-activated Receptor gamma (PPARg), Pparg (gene 19016) (UniProt P37238); assay: ATG_mPPARg_XSP2: Attagene TRANS-FACTORIAL Multi-Species (XSP2) HepG2 Assay for mouse Peroxisome Proliferator-activated Receptor gamma (PPARg) (AID 2283830);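 further: hits are gains in reporter mRNA above DMSO so AC50 marks activation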
Summary of the method: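 Multiplexed TRANS reporter readout: after 24 h chemical exposure of transfected HepG2 cells (with 3 nM 6-alpha-fluorotestosterone, 1.5 nM norgestrel present), RNA reverse-transcribed, amplified, 6-FAM-labelled and resolved by capillary electrophoresis; mouse PPARg-Gal4 induction scored against DMSO.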

[8] = target: Nuclear receptor subfamily 1 group I member 2 (Mus musculus) (UniProt O54915); assay: ATG_mPXR_XSP2: Attagene TRANS-FACTORIAL Multi-Species (XSP1) HepG2 Assay for mouse Pregnane X Receptor (PXR) (AID 2283831)
Summary of the method: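 Human liver HepG2 cells expressing exogenous receptor-GAL4 chimeras were exposed to test chemicals for 24 h. Induction of reporter mRNA was scored as gain of fluorescence signal over DMSO controls.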

[9] = target: zebrafish Thyroid Hormone Receptor alpha (TRa), thraa (gene 30670) (UniProt Q98867); assay: ATG_zfTRa_XSP2: Attagene TRANS-FACTORIAL Multi-Species (XSP1) HepG2 Assay for zebrafish Thyroid Hormone Receptor alpha (TRa) (AID 2283832);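 further: actives raise zebrafish TRa-Gal4 reporter transcript above DMSO baseline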
Summary of the method: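 Chimeric zebrafish TRa-Gal4 activity read in transfected human HepG2 as GAL4-UAS reporter transcripts, 24 h post-dose, via RT-PCR with labeled primer extension and capillary electrophoresis. Medium also carries 3 nM 6-alpha-fluorotestosterone and 1.5 nM norgestrel; DMSO baseline.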

[10] = system: turtle Thyroid Hormone Receptor, alpha (TRa), gene 101949057; assay: ATG_trTRa_XSP2: Attagene TRANS-FACTORIAL Multi-Species (XSP1) HepG2 Assay for turtle Thyroid Hormone Receptor, alpha (TRa) (AID 2283834);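 further: hits raise reporter mRNA over the DMSO baseline so AC50 marks activators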
Summary of the method: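 Gain-of-signal reporter transcription measured in transiently transfected HepG2 at 24 h post-dose. Fluorescent RT-PCR products were resolved by capillary electrophoresis and compared with DMSO vehicle.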

[11] = ATG_M_61_XSP2: Attagene TRANS-FACTORIAL Multi-Species (XSP2) HepG2 Assay for M61 Transcription Factor (Internal Marker) (AID 2283835; active means hit-call score of the fitted dose curve at least 0.9, where 1 is the maximum; inactive means score below 0.9;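 further: active means a rise in signal above the DMSO baseline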)
Summary of the method: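 Internal background marker, read as RT-PCR/capillary-electrophoresis reporter mRNA 24 h post-dose in transiently transfected HepG2 cells. Androgen receptor stimulated with 3 nM 6-alpha-fluorotestosterone plus 1.5 nM norgestrel; gain of signal versus DMSO analysed.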

[12] = target: zebrafish Thyroid Hormone Receptor beta (TRb), thrb (gene 30607) (UniProt Q9PVE4); assay: ATG_zfTRb_XSP2: Attagene TRANS-FACTORIAL Multi-Species (XSP1) HepG2 Assay for zebrafish Thyroid Hormone Receptor beta (TRb) (AID 2283836)
Summary of the method: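 Reporter transcripts measured by RT-PCR, 6-FAM labelling, HpaI digestion and capillary electrophoresis after 24 h chemical exposure. Human HepG2 cells carry an exogenous zebrafish TRb-GAL4 chimera; medium included 3 nM 6-alpha-fluorotestosterone plus 1.5 nM norgestrel.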

[13] = ATG_XTT_Cytotoxicity_XSP2: Cytotoxicity Assessment in the Attagene TRANS-FACTORIAL Multi-Species (XSP2) HepG2 Assay (AID 2283837)
Summary of the method: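 XTT-based cell number read-out in human HepG2 liver cells carrying transfected reporter units, measured 24 h after chemical dosing. Activity is signal loss versus DMSO baseline.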

[14] = target: human Thyroid hormone Receptor alpha (TRa), THRA (gene 7067) (UniProt P10827); assay: ATG_hTRa_XSP2: Attagene TRANS-FACTORIAL Multi-Species (XSP2) HepG2 Assay for human Thyroid hormone Receptor alpha (TRa) (AID 2283838)
Summary of the method: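 Reporter transcripts were read by RT-PCR with fluorescent primer extension, HpaI digestion and capillary electrophoresis. These came from HepG2 cells carrying multiplexed TRa-Gal4 TRANS constructs, harvested 24 hours after dosing. The medium also held 6-alpha-fluorotestosterone (3 nM) and norgestrel (1.5 nM), and increases were fitted against DMSO.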

[15] = target: frog Thyroid hormone Receptor alpha (TRa), thra-a (gene 397942) (UniProt P15204); assay: ATG_frTRa_XSP2: Attagene TRANS-FACTORIAL Multi-Species (XSP2) HepG2 Assay for frog Thyroid hormone Receptor alpha (TRa) (AID 2283839)
Summary of the method: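 Frog thyroid receptor alpha was tested as an exogenous NR-Gal4 fusion in transiently transfected HepG2 cells. After 24 h chemical treatment, reporter mRNA induction was quantified by RT-PCR and capillary electrophoresis, with gain-of-signal analysed relative to DMSO.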

[16] = target: human Thyroid hormone Receptor beta (TRb), THRB (gene 7068) (UniProt P10828); assay: ATG_hTRb_XSP2: Attagene TRANS-FACTORIAL Multi-Species (XSP2) HepG2 Assay for human Thyroid hormone Receptor beta (TRb) (AID 2283840);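 further: actives raise reporter mRNA so potency reflects agonist-like gain of signal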
Summary of the method: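 In this cell-based multiplex, HepG2 liver cells carrying transfected GAL4-UAS reporter constructs are exposed to chemical for 24 hours, then reporter transcripts are measured by RT-PCR with capillary electrophoresis, scored as gain of signal against DMSO.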

[17] = system: chicken Androgen Receptor (AR), gene 422165; assay: ATG_chAR_XSP2: Attagene TRANS-FACTORIAL Multi-Species (XSP2) HepG2 Assay for chicken Androgen Receptor (AR) (AID 2283819);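 further: hits raise reporter mRNA above DMSO so potency is for activation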
Summary of the method: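 Readout is reporter mRNA induction via RT-PCR/capillary electrophoresis after 24 h chemical exposure, positive direction relative to DMSO. Transiently transfected HepG2 express chimeric chicken AR–GAL4; AR stimulated by 3 nM 6-alpha-fluorotestosterone and 1.5 nM norgestrel.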

[18] = target: Estrogen receptor (Homo sapiens) (UniProt P03372); assay: ATG_hERa_XSP2: Attagene TRANS-FACTORIAL Multi-Species (XSP2) HepG2 Assay for human Estrogen Receptor (ERa) (AID 2283827)
Summary of the method: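 Trans-activation of exogenous human ERa-Gal4 chimera read in HepG2 as reporter transcript after 24 h exposure; medium included 3 nM 6-alpha-fluorotestosterone and 1.5 nM norgestrel. Quantified by RT-PCR with capillary electrophoresis, positive-direction fitting against DMSO.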

[19] = system: zebrafish Peroxisome Proliferator-activated Receptor gamma (PPARg), gene 557037; assay: ATG_zfPPARg_XSP2: Attagene TRANS-FACTORIAL Multi-Species (XSP2) HepG2 Assay for zebrafish Peroxisome Proliferator-activated Receptor gamma (PPARg) (AID 2283833);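 further: actives increase reporter signal over DMSO so AC50 reflects activation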
Summary of the method: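 Cell-based transactivation of a chimeric zebrafish PPARg-GAL4 receptor was assessed in transiently transfected HepG2 cells after 24 h of treatment. Reporter mRNA induction, detected fluorescently after RT-PCR, was analysed in the positive direction against DMSO.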

[20] = ATG_M_19_XSP2: Attagene TRANS-FACTORIAL Multi-Species (XSP2) HepG2 Assay for M32 Transcription Factor (Internal Marker) (AID 2283822)
Summary of the method: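 Internal background marker in a multi-species nuclear receptor TRANS panel: transfected HepG2 cells exposed 24 h, with 3 nM 6-alpha-fluorotestosterone and 1.5 nM norgestrel present. Readout is RT-PCR of reporter transcripts resolved by capillary electrophoresis, gain-of-signal versus DMSO.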

Measured: AC50

Sequence of Nuclear receptor subfamily 1 group I member 2 (Mus musculus) (O54915 whole entry, looked up, the tested form may be a part): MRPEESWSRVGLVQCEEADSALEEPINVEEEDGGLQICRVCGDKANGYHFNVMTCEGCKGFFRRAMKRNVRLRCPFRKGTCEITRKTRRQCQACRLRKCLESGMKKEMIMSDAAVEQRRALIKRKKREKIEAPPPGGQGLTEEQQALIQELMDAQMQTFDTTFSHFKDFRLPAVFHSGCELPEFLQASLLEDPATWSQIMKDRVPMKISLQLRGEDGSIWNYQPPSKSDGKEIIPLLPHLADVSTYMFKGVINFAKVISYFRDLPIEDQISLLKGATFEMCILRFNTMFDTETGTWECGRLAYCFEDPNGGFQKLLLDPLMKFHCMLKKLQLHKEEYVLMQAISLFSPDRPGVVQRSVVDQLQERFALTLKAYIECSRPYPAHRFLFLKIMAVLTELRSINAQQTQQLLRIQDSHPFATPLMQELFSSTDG
Sequence of mouse Peroxisome Proliferator-activated Receptor gamma (PPARg), Pparg (gene 19016) (P37238 whole entry, looked up, the tested form may be a part): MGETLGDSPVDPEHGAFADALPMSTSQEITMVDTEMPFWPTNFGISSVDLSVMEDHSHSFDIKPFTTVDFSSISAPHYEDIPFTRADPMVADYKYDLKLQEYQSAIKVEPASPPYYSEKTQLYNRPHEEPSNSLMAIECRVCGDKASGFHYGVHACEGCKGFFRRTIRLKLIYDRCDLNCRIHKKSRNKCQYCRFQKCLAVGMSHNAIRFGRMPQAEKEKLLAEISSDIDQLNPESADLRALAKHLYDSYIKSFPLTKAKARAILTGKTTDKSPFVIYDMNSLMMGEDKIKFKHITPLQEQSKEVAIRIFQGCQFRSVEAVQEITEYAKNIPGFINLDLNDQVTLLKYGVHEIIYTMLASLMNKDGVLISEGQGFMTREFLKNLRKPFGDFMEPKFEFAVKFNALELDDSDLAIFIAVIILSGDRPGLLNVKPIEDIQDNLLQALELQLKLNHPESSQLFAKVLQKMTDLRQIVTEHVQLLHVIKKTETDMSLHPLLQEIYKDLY
Sequence of human Thyroid hormone Receptor beta (TRb), THRB (gene 7068) (P10828 whole entry, looked up, the tested form may be a part): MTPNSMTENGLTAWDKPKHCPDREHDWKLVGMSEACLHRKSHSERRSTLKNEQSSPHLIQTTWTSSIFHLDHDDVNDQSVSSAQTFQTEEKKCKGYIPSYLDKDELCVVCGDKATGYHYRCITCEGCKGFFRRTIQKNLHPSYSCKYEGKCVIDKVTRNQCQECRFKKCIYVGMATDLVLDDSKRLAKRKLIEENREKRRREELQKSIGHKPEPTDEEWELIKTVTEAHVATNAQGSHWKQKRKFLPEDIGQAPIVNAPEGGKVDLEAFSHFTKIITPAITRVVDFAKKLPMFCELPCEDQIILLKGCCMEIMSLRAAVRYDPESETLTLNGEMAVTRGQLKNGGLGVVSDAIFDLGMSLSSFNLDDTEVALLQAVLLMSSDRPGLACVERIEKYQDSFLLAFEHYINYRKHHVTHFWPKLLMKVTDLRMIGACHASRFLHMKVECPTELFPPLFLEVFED
Sequence of chicken Estrogen Receptor (ERa), ESR1 (gene 396099) (P06212 whole entry, looked up, the tested form may be a part): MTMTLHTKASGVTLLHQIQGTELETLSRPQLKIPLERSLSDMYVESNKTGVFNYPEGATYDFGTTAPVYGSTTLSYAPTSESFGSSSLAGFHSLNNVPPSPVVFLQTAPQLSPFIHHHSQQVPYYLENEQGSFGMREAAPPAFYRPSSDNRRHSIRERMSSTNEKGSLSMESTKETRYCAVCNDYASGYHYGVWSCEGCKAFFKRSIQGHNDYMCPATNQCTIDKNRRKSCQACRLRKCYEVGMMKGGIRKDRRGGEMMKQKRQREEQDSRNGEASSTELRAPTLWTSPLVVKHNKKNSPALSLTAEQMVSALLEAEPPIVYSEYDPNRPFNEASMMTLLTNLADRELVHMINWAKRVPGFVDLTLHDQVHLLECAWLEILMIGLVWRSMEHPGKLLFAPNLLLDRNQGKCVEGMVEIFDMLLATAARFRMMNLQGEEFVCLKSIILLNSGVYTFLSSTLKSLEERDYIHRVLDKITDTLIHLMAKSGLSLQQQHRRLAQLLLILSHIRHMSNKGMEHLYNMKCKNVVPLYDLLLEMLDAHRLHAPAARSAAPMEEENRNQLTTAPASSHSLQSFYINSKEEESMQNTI
Sequence of Peroxisome proliferator-activated receptor gamma (Homo sapiens) (P37231 whole entry, looked up, the tested form may be a part): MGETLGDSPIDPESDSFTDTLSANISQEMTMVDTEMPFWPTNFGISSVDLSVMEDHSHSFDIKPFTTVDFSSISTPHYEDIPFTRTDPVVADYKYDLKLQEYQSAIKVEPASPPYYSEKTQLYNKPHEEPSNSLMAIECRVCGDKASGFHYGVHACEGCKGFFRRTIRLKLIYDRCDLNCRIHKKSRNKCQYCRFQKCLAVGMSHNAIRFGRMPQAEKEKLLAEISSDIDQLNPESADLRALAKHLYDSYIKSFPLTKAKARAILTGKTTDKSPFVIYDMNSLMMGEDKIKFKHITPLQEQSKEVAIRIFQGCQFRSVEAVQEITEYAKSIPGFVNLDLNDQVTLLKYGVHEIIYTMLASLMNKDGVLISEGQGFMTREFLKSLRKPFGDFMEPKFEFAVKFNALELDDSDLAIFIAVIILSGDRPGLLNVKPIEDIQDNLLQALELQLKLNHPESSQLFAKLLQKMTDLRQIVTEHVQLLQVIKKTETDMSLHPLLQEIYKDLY
Sequence of zebrafish Thyroid Hormone Receptor beta (TRb), thrb (gene 30607) (Q9PVE4 whole entry, looked up, the tested form may be a part): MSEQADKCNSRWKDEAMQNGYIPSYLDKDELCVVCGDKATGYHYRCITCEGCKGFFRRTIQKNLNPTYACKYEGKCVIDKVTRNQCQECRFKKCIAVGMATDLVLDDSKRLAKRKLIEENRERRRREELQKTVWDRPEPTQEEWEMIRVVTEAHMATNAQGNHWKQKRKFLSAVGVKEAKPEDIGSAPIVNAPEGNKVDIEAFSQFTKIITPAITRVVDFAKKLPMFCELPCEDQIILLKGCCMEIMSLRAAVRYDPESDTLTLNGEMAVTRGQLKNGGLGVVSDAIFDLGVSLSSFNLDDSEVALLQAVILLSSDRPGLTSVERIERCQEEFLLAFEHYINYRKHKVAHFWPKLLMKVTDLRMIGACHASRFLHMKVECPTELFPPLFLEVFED
Sequence of frog Thyroid hormone Receptor alpha (TRa), thra-a (gene 397942) (P15204 whole entry, looked up, the tested form may be a part): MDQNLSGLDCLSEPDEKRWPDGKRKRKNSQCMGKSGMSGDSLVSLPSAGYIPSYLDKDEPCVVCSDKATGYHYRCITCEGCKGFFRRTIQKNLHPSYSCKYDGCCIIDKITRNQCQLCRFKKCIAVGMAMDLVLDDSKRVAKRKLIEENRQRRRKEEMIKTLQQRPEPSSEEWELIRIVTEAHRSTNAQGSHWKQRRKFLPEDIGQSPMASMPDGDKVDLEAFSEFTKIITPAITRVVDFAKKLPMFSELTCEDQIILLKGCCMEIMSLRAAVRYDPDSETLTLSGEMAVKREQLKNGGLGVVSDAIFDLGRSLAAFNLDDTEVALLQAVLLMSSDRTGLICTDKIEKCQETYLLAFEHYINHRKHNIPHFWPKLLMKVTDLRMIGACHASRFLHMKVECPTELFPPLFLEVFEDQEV
Sequence of zebrafish Thyroid Hormone Receptor alpha (TRa), thraa (gene 30670) (Q98867 whole entry, looked up, the tested form may be a part): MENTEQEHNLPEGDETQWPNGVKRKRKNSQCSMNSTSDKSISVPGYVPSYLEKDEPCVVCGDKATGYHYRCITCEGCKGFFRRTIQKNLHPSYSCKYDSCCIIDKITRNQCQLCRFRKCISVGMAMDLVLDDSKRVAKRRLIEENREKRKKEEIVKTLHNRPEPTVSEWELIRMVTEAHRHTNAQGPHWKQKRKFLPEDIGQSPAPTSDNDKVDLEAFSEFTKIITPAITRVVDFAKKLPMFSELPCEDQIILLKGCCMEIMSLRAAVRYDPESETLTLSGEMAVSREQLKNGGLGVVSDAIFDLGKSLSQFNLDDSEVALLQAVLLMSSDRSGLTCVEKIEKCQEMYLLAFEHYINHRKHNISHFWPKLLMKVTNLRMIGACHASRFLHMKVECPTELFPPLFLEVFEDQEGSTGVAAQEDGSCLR
Sequence of human Thyroid hormone Receptor alpha (TRa), THRA (gene 7067) (P10827 whole entry, looked up, the tested form may be a part): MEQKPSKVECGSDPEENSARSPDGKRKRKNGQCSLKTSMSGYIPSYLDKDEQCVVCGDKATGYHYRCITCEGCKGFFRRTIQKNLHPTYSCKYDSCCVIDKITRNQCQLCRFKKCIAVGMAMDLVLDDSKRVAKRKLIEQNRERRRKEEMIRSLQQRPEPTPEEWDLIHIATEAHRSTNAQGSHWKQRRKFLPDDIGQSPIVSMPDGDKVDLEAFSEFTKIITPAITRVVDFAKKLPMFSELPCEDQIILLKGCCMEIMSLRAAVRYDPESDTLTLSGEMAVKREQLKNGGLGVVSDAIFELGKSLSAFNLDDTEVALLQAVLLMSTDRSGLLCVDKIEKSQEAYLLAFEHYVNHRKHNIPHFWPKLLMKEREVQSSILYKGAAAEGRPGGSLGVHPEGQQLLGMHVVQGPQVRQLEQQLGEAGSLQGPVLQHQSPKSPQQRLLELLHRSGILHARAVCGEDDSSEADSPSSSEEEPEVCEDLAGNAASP
Sequence of Estrogen receptor (Homo sapiens) (P03372 whole entry, looked up, the tested form may be a part): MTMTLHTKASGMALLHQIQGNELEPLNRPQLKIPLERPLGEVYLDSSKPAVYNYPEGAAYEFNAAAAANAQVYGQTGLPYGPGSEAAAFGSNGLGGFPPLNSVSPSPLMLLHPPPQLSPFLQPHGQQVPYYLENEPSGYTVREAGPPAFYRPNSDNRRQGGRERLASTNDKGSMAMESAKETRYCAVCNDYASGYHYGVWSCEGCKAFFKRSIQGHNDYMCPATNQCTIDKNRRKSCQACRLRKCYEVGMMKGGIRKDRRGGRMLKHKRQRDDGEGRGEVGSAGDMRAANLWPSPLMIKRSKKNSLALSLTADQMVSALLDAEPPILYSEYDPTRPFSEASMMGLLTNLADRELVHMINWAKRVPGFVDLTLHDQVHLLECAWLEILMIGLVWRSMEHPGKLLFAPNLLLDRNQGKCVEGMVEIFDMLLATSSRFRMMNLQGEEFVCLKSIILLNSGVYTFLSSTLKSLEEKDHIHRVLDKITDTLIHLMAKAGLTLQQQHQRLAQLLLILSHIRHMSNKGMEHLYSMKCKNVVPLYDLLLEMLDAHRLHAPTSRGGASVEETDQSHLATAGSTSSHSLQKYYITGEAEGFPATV

Oc1ccc2c(c1)-c1ccccc1C2
active: [1] 4.69 µM and 2.17 µM | [2] 2.55 µM | [3] 4.78 µM and 2.89 µM | [4] 21.4 µM and 12.1 µM | [5] 6.95 µM and 3.52 µM | [6] 19.8 µM and 28.4 µM | [7] 43.9 µM and 49.3 µM | [8] 17.1 µM and 44.2 µM
inactive: [2] | [9] | [10] | [11] | [12] | [13] | [14] | [15] | [16]

O=P(OC(CCl)CCl)(OC(CCl)CCl)OC(CCl)CCl
active: [18] 7.39 µM | [6] 50.5 µM | [7] 26.2 µM | [8] 703 nM
not listed: [2] | [13] | [14] | [20]
inactive: all other assays above

Clc1nc(Cl)c(Cl)c(Cl)c1Cl
active: [1] 26.6 µM and 86.3 µM | [3] 100 µM | [4] 184 µM | [5] 26 µM | [6] 1.04 µM and 14.9 µM | [7] 1.48 µM and 2.05 µM
inactive: [2] | [3] | [20] | [4] | [8] | [9] | [19] | [12] | [13] | [15] | [16]
